Measurements: PubChem BioAssay (Tox21)
Where “and” joins values, the source holds several entries; their conditions need not be identical. Equal values may be shown once. Results filed as inconclusive are left out. Where a call stands in place of a potency, no number is given. Calls of active or inactive are those of the source. Calls follow the shape of the dose curve; as a rule, active = well fitted inhibition curve with a large enough effect in the repeat runs; inconclusive = weak or mixed curves; inactive = flat fitted curve, though single readings scatter.

Assay: qHTS assay to identify small molecule HDAC inhibitors (AID 1259364); also: nearly all actives have a fitted effect of over 45% in size; as to activity change, negative = inhibition: top concentration of the series differs between compounds
Conditions: HCT-116 HDAC-Glo I/II luminescence, 2 h; series mostly up to 92.4 µM; activity change, negative = inhibition: at the top concentration
Method in brief: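 Screening used wild-type human colon HCT-116 cells incubated overnight, dosed with compounds for 2 hours, and assayed with a homogeneous luminogenic HDAC I/II reagent for 30 minutes at room temperature.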
Potency is read from the fitted curve at half-maximal effect.

Structure (SMILES) | Potency | activity change, negative = inhibition
COc1ccc(C(Cl)=C(c2ccc(OC)cc2)c2ccc(OC)cc2)cc1 | inactive | 
NS(=O)(=O)c1cc2c(cc1Cl)NCNS2(=O)=O | inactive | 
COc1ccc2c(c1)c(CC(=O)O)c(C)n2C(=O)c1ccc(Cl)cc1 | inactive | 
O=c1[nH]cnc2c1ncn2[C@H]1CC[C@@H](CO)O1 | inactive | 
Cc1ncc([N+](=O)[O-])n1CCO | inactive | 
CCc1nc(N)nc(N)c1-c1ccc(Cl)cc1 | inactive | 
CN(C)C(=O)Nc1ccc(Cl)c(Cl)c1 | inactive | 
CCCCOC(=O)c1ccc(O)cc1 | 27.6 µM (active) and 30.6 µM (active) | 
CC12CCC(CC1)C(C)(C)O2 | inactive | 
CCOc1ccc(NC(C)=O)cc1 | inactive | 
CCCCC1(COC(=O)CCC(=O)O)C(=O)N(c2ccccc2)N(c2ccccc2)C1=O | inactive | 
CCCc1cc(=O)[nH]c(=S)[nH]1 | inactive | 
CCOC(N)=O | inactive | 
CCN(CC)C(=O)c1cccc(C)c1 | inactive | 
CCCCCCCC(=O)OCC(COC(=O)CCCCCCC)OC(=O)CCCCCCC | inactive | 
O=C1OC2(c3ccccc31)c1cc(Br)c(O)c(Br)c1Oc1c2cc(Br)c(O)c1Br | inactive | 
NC(=O)c1cccnc1 | inactive | 
CN1[C@@H]2CC(OC(=O)[C@H](CO)c3ccccc3)C[C@H]1[C@@H]1O[C@@H]12 (stereo partly specified) | inactive | 
CN(C)CCOC(c1ccccc1)c1ccccc1 | inactive | 
CC(=O)CCC(=O)O | inactive | 
Cc1c(C(=O)O)c(O)cc2c1C(=O)c1c(O)c([C@@H]3O[C@H](CO)[C@@H](O)[C@H](O)[C@H]3O)c(O)c(O)c1C2=O |  | -9.73% [at 42.5 µM] (inactive)
